PubChem BioAssay AID2562 (National Center for Advancing Translational Sciences (NCATS), 2010)
Inconclusive results are not listed. Where a call stands in place of a potency, no number is given. The source made the active and inactive calls. The call rests on the fitted dose curve; in most records, active means well fitted curve in the direction sought with a large enough effect; inconclusive means small, poorly fitted or top-dose-only effect, or effect the other way, or another doubt; inactive means no such curve, though single readings can be large or run the other way.

Target: Pyruvate kinase PKLR (Homo sapiens) (UniProt P30613)
Assay: Secondary LDH Assay for Activators of Human Reticulocyte Pyruvate Kinase: for Probe SAR
Outline: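 LDH-coupled kinetic readout of pyruvate formation: NADH (0.2 mM) fluorescence decline over 3-6 minutes gave initial rates. Reactions held 10 nM hPK-R, 1 uM LDH, 0.1 mM PEP and 4.0 mM ADP at pH 8.0; activation normalized to fructose-bis-phosphate-type EC100.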

Sequence of Pyruvate kinase PKLR (Homo sapiens) (P30613 whole entry, looked up): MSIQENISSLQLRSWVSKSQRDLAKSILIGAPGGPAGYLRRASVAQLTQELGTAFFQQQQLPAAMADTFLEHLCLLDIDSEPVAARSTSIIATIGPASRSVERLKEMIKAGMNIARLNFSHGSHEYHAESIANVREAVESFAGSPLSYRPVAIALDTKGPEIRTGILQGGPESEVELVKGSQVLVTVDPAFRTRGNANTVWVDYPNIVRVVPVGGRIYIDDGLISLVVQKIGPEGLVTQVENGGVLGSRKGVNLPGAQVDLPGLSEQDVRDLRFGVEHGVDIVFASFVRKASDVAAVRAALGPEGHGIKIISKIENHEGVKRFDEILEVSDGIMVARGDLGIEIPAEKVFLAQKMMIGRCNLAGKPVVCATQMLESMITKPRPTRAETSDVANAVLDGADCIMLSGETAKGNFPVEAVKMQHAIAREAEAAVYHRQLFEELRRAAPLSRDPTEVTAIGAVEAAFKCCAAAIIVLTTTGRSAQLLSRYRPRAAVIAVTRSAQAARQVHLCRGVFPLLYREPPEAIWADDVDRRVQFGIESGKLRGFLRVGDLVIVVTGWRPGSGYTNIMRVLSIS

Structure (SMILES)	Potency
O=C1c2ccccc2C(=O)N1c1ccccc1O	inactive
O=C1c2ccccc2C(=O)N1Cc1ccncc1	inactive
COc1cccc(Cn2ncc3c4sc(SC)cc4n(C)c3c2=O)c1	inactive
Cc1ccc(NS(=O)(=O)c2cc3c(cc2Cl)CCC(=O)N3)cc1C	inactive
COc1cccc(OC2=NS(=O)(=O)c3ccccc32)c1	inactive
Cc1ccc(-c2nc3cnccn3c2Nc2ccc(C(C)C)cc2)o1	inactive
CCNc1cccc(S(=O)(=O)N2CCN(S(=O)(=O)c3ccc4c(c3)OCCO4)CC2)c1	inactive
Cc1ccc(NS(=O)(=O)c2cc3c(cc2Br)NC(=O)CO3)cc1C	inactive
O=C1c2ccccc2C(=O)N1c1ncccc1O	inactive
O=C1c2ccccc2C(=O)N1c1nccs1	inactive
Cc1ccc2nc(-c3ccc(C)o3)c(Nc3ccc4c(c3)OCO4)n2c1	inactive
Cc1cc(C)n2c(Nc3ccccc3)c(-c3ccc(C)o3)nc2n1	inactive
O=C1CCc2cc(S(=O)(=O)Nc3ccc(Cl)cc3)ccc2N1	inactive
COc1cc(N2C(=O)c3ccccc3C2=O)c2ncccc2c1	inactive
Cc1ccc(NS(=O)(=O)c2ccc3c(c2)CC(=O)N3)cc1C	inactive
O=C1c2ccccc2C(=O)N1c1noc2ccccc12	inactive
O=C1CCc2cc(S(=O)(=O)Nc3ccc4c(c3)OCCO4)ccc2N1	inactive
Cc1ccc(NS(=O)(=O)c2ccc3c(c2)N(C)C(=O)CO3)cc1C	inactive
